For 20 molecules, growth inhibition results are on record in PubChem BioAssay (NCI).

About 79,000 compounds went through this panel and 15% of them were active in at least one assay; those are over-represented in the sample as a whole. Unmarked numbers belong to inactive results. Rule as the data show it: active = growth inhibition above about 70%; inactive = the rest.

A short description of this test: NCI Yeast Anticancer Drug Screen. Data for the CLN2oe strain (AID 163).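 Also: 0% = growth of vehicle-only control cultures.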 Conditions: S. cerevisiae CLN2oe strain, at 3.7 µM, stronger effect = higher value. Summed up:
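Read-out: yeast growth inhibition, expressed relative to vehicle-only controls. The strain bears an engineered cell-cycle alteration.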
For the molecule `CCCc1cc(C(=O)OCC)cc(CCC)c1O`, the growth inhibition is -6%.
With `CC(C)[N+]([O-])(CCCNc1c2ccccc2nc2cccc([N+](=O)[O-])c12)C(C)C`, the growth inhibition was 2%.
Under `COc1cc2c3c(cccc3c1)C(=O)N(CCN(C)C)C2=O` stands 13%; under `NC(=O)NN=C(CS)CS`, -11%; under `Cc1ccc(NC(=O)/C(Cl)=C(\Cl)C(=O)O)cc1C`, 4%.
The same measure for `CCN(CC)CC[n+]1ccc2c(C)c3[nH]c4ccc(O)cc4c3c(C)c2c1`: -4%; for `CC(CC(C)(C)[N+](C)(C)C)[N+](C)(C)C` (stereo not given): -1%.
As for `COc1ccc(OC)c2cc3ccccc3cc12`, the growth inhibition was 14%.
The same measure for `Nc1ncncc1C(C1=C(O)COC1=O)C1=C(O)COC1=O`: -16%; for `CSC1=NNC(SC)=NN1`: 17%.
The same measure for `Cc1c(Cl)ccc2c1S(=O)(=O)c1cccc(Cl)c1-2`: 6%; for `[O-][n+]1c2ccc(O)cc2nc2ccc(Cl)cc21`: 9%; for `COc1ccc2ccc3ccccc3c2c1C=O`: -6%.
On to `Nc1ccc2c(c1)C(=O)c1cccc(N)c1C2=O`, for which the growth inhibition was 3%.
Under `O=C(c1ccc(Cl)cc1Cl)C(Cl)Cl` stands -8%; under `COc1cc(C(=O)/C=C/c2ccccc2O)ccc1O`, 42%; under `O=Cc1cccc2ccc3ccccc3c12`, 0%.
For `O=C(Nc1ccc(Cl)cc1)OCC#CCCl`, the growth inhibition was -3%.
Under `Cn1ccnc1Oc1ccc(Cl)cc1` stands -3%; under `c1ccc2c(c1)C(=NCCCN1CCCCCC1)c1cccn1-2`, -15%.
